Measured values published in PubChem BioAssay AID504444 (National Center for Advancing Translational Sciences (NCATS), 2011).
Out of some 360,000 compounds screened, about 7,500 (2.1%) were called active. Inconclusive results (about 20%) are left out. This is one part of a sample in which actives are shown more often than they occur. Calls follow the shape of the dose curve; as a rule, active = well fitted inhibition curve with a large enough effect; inconclusive = small, poorly fitted or top-dose-only effect, or effect the other way; inactive = flat fitted curve, though single readings scatter.

Assay: Nrf2 qHTS screen for inhibitors; also: nearly all actives have a fitted effect of over 60% in size
Settings: A549 ARE-Fluc reporter, luciferase luminescence, 18-24 h; series mostly up to 46 µM; activity change, negative = inhibition: at the top concentration
Summary of the method: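 In this cell-based qHTS, ARE-driven firefly luciferase in A549 cells reports Nrf2 activity; the luminescent signal after BugLite lysis is the measured value, with a prior CellTiter-Fluor read for cell health.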
% is scaled to controls: 0 for no effect and ±100 for the full control effect; potency is read from the fitted curve at half-maximal effect.

Compound | Potency | activity change, negative = inhibition
Cc1oc2ncnc(N3CCCCC3)c2c1C(=O)N1CCN(c2cccc(Cl)c2)CC1 | – | 5.11% (inactive)
O=C(C[C@H]1C[C@H](C(=O)N2CCOCC2)[C@@]2(CCC3CCCC3)c3[nH]c4ccc(Cl)cc4c3CCN2C1=O)NCc1ccco1 | 20.6 µM (active) | –
CCc1cccc2c3c([nH]c12)C(CC)(CC(=O)O)OCC3 (stereo not drawn) | 10.3 µM (active) | –
O=C1C=C(c2ccnc3cc(Cl)ccc23)C[C@@H](c2ccc3c(c2)OCO3)C1 | 9.2 µM (active) | –
CN[C@H](C(=O)NC[C@H]1O[C@@H](n2cnc3c(N)ncnc32)[C@H](O)[C@@H]1O)[C@@H](C)OCc1ccccc1 | – | -9.95% (inactive)
COc1ccc(C(=O)Nc2c(Cl)cc(Cl)cc2C(=O)N2CCC(C)CC2)cc1 | – | 9.22% (inactive)
CCN1CCC2(CC1)N=C(c1ccc(F)cc1)C(=S)N2C(=O)c1ccc(C)cc1 | 16.4 µM (active) | –
O=C(Nc1cc(S(=O)(=O)N2CCCCC2)ccc1Cl)C1COc2ccccc2O1 (stereo not drawn) | – | -17.2% (inactive)
Cc1ccc(NC(=O)c2cccc(S(=O)(=O)N3CCCc4ccccc43)c2)nc1 | 10.3 µM (active) | –
CCc1ccc(S(=O)(=O)n2ccnc2)cc1 | – | 29.8% (inactive)
COc1ccc(NS(=O)(=O)c2ccc(NC(=O)c3ccc(N(C)S(C)(=O)=O)cc3)cc2)cc1 | 16.4 µM (active) | –
Cn1c2ccccc2c(=O)c2c(O)cccc21 | – | 28% (inactive)
Oc1c(Cl)cc(Cl)c(Cl)c1Cc1c(O)c(Cl)cc(Cl)c1Cl | 14.6 µM (active) | –
O=C(c1ccc2c(=O)n(Cc3ccco3)c(=S)[nH]c2c1)N1CCCC1 | – | -26.7% (inactive)
Cc1ccc(S(=O)(=O)N2CCN(C(=O)c3cccs3)CC2)cc1 | – | 3.88% (inactive)
C=Cc1ccc(Cn2c(C(=O)O)c(CNC3CCCC3)c3ccc(C)cc32)cc1 | – | -0.54% (inactive)
N#Cc1ccc(Oc2ccc(C(F)(F)F)cc2NC(=O)c2ccc(F)cc2)cc1 | – | 22.2% (inactive)
CCOc1ccc(NC(=O)c2cn(C3CCCCC3)c(=O)c3c2c2ccccc2n3C)cc1 | – | 13% (inactive)
Cc1ccc(C(=O)OCC(=O)NCc2cc(C)c(O)c(C)c2)cc1S(=O)(=O)N1CCCCC1 | – | 2.12% (inactive)
CCCc1ccc(-c2c(C)sc(NC(=O)c3ccnn3C)c2C#N)cc1 | 13 µM (active) | –
COC(=O)c1cc2nc(-c3ccccc3)cc(C(F)(F)F)n2n1 | – | 10.2% (inactive)
CCC1(C)Cc2c(sc3nc(SC)[nH]c(=O)c23)CO1 (stereo not drawn) | – | -5.53% (inactive)
COc1cccc(CNS(=O)(=O)c2ccc3c(c2)CC(C)N3C(=O)C2CCC2)c1 (stereo not drawn) | 11.6 µM (active) | –
COc1ccc(CNC(=O)c2cc3c(s2)-c2ccccc2OC3)cc1 | – | 8.62% (inactive)

Compound | Potency | activity change, negative = inhibition
COCCNC(=O)CSc1nc(-c2ccccc2)[nH]c1-c1ccc(C)cc1 | – | -5.73% (inactive)
OC[C@@H]1O[C@H](n2cnc3c(SCc4ccccc4)ncnc32)[C@H](O)[C@H]1O | – | 20% (inactive)
CCN1CCC(O)(/C=C/c2ccc(C)cc2)C(C(=O)/C=C/c2ccc(C)cc2)C1 (stereo not drawn) | – | -22.3% (inactive)
CCNS(=O)(=O)c1ccc(CCC(=O)N2CCN(c3cc(Cl)ccc3C)CC2)cc1 | 8.2 µM (active) | –
COc1cc(OC)cc(-c2nc3nc(C)c(CCC(=O)Nc4ccccc4)c(C)n3n2)c1 | – | -0.881% (inactive)
CC(C)(C)OC(=O)NCCCCCNC(=O)c1[nH]cnc1C(=O)Nc1nccs1 | – | -19.6% (inactive)
O=C(Nc1cccc(C(=O)NC2CC2)c1)c1ccc(F)c(S(=O)(=O)N2CCOCC2)c1 | – | -9.02% (inactive)
Cc1ccc(S(=O)(=O)N(C)CC(=O)NCC(c2ccc(F)cc2)N2CCOCC2)cc1 (stereo not drawn) | – | -6.27% (inactive)
Cc1cccc(C)c1NC(=S)N1CCCCCC1 | – | 7.37% (inactive)
Cc1ccc(S(=O)(=O)N2CCN(C(=O)Cn3c(=O)cnc4ccccc43)CC2)c(C)c1 | – | -5.38% (inactive)
CSCc1nnc(NC(=O)c2ccc(S(=O)(=O)N3CCCCC3C)cc2)o1 (stereo not drawn) | 20.6 µM (active) | –
COc1cc2c(C(=O)O)c(C)n(C)c2c2ccccc12 | – | -23.7% (inactive)
O=C(CNC1CCCCC1)NCC1(c2ccccc2)CCCC1 | – | 0.664% (inactive)
CCC(=O)N1CCc2cc(S(=O)(=O)NC(C(=O)Nc3ccc(C(C)=O)cc3)C(C)C)ccc21 (stereo not drawn) | – | 13.1% (inactive)
Cc1ccc(NC(=O)c2oc3ccccc3c2NC(=O)Cc2cccs2)cc1 | – | -2.62% (inactive)
Cc1ccc(-n2c(=O)c3cccnc3n2CC(=O)NCc2ccc(F)cc2)cc1C | – | -7.78% (inactive)
CC1CCCCC1NC(=O)NC(=O)COC(=O)C1=NN(c2ccccc2)C(=O)CC1 (stereo not drawn) | – | -3.54% (inactive)
Cc1ccc(C(=O)Nc2cc3c(cc2N2CCCC2)n(C)c(=O)c(=O)n3C)cc1 | – | -16.1% (inactive)
Fc1ccc2[nH]c3c(N4CCSCC4)ncnc3c2c1 | 18.4 µM (active) | –
COc1ccc(-n2c(=O)c3sc4ccccc4c3n(CC(=O)Nc3cccc(C)c3)c2=O)cc1 | – | 6.72% (inactive)
CCOc1ccc(NC(=O)c2ccc(NC(=O)COC(=O)c3ccc(NC(=O)CC#N)cc3)cc2)cc1 | – | 12.3% (inactive)
CCCCCCn1c(CN2CCCCC2)nc2c1c(=O)n(C)c(=O)n2C | – | 5.48% (inactive)
CCn1cc(C(=O)OCC(=O)Nc2cc(C)cc(C)c2)c(=O)c2ccc(C)nc21 | – | 9.75% (inactive)
COc1ccc(S(=O)(=O)N2CCCCC2)cc1NC(=O)COc1ccccc1 | – | -5.84% (inactive)
